Molecules are shown by their SMILES. Records with an inconclusive call do not appear. The source made the active and inactive calls. The calls were made as follows: active = hit-call score of the fitted dose curve at least 0.9, where 1 is the maximum; inconclusive = response in the unintended direction; inactive = score below 0.9.

Assay [1] addresses human Thyroid Receptor Alpha (TRa), THRA (gene 7067) (UniProt P10827). Description: NVS_NR_hTRa_Antagonist: NovaScreen (NVS) Nuclear Receptor Binding Assay for human Thyroid Receptor Alpha Antagonism (TRa) (AID 2283362).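 Also: activity is loss of signal relative to DMSO baseline.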 The method, boiled down: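 In this biochemical format, receptor protein is dosed with chemical and read after 1 hour via AlphaLISA. Decreases from the DMSO baseline indicate antagonist activity; screening used 25 uM in duplicate before concentration-response confirmation.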

Assay [2] has as its target rat Androgen Receptor (AR), Ar (gene 24208) (UniProt P15207). Description: NVS_NR_rAR: NovaScreen (NVS) Nuclear Receptor Binding Assay for rat Androgen Receptor (AR) (AID 2283366). The method, boiled down:
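Cell-free radioligand binding on extracts of prostate from testosterone-pretreated rats, read by filter-based scintillation counting 18 h after dosing. Loss of bound signal fitted positively versus DMSO; primary screen in duplicate at 25 uM, actives followed up in concentration series.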

In assay [3] the target is human Adenosine Transporter (Adot), SLC29A1 (gene 2030) (UniProt Q99808). Description: NVS_TR_hAdoT: NovaScreen (NVS) Transporter Assay for human Adenosine Transporter (Adot) (AID 2283368). The method, boiled down:
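U937-derived membranes, cell-free radioligand binding, filter scintillation 1 h after dosing. 25 uM duplicate screen; hits (e.g. 30% inhibition) run in concentration-response up to 50 uM; loss of signal versus DMSO.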

rat Androgen Receptor (AR), Ar (gene 24208), sequence (P15207 whole entry, looked up): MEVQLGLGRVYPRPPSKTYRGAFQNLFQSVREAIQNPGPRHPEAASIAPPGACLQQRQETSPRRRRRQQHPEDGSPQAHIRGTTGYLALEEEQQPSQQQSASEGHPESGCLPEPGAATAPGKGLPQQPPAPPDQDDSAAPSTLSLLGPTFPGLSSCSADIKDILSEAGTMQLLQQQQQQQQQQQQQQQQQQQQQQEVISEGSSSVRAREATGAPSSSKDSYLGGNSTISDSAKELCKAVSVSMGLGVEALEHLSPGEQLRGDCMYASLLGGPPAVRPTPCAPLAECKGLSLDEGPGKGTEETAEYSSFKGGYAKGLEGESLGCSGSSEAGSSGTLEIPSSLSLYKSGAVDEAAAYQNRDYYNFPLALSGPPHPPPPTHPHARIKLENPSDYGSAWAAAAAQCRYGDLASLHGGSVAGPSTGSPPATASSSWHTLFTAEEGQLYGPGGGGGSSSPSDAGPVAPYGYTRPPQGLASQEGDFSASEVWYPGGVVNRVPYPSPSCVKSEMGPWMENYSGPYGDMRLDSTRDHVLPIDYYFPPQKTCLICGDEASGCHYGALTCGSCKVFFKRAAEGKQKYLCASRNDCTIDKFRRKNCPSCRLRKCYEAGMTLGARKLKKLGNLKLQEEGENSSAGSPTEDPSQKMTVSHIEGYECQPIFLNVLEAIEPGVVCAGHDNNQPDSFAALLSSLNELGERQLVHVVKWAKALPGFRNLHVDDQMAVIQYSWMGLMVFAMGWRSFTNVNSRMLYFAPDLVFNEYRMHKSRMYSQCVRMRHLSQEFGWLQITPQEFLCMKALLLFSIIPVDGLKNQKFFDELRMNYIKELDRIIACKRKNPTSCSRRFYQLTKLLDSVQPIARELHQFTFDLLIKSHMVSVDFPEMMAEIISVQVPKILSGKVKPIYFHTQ
human Thyroid Receptor Alpha (TRa), THRA (gene 7067), sequence (P10827 whole entry, looked up): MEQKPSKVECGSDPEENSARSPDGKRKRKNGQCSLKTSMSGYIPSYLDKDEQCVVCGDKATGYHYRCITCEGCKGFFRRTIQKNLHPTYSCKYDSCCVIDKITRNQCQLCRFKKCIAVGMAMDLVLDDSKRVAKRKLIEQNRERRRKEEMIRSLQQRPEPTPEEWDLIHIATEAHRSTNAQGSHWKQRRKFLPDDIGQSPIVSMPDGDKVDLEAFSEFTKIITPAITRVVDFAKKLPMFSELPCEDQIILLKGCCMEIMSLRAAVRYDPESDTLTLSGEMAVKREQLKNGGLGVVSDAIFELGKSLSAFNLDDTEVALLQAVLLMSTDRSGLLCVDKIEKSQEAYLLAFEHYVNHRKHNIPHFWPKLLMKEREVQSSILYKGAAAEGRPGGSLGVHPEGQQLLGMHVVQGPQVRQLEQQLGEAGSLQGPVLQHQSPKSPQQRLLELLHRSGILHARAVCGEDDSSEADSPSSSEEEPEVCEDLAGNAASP
human Adenosine Transporter (Adot), SLC29A1 (gene 2030), sequence (Q99808 whole entry, looked up): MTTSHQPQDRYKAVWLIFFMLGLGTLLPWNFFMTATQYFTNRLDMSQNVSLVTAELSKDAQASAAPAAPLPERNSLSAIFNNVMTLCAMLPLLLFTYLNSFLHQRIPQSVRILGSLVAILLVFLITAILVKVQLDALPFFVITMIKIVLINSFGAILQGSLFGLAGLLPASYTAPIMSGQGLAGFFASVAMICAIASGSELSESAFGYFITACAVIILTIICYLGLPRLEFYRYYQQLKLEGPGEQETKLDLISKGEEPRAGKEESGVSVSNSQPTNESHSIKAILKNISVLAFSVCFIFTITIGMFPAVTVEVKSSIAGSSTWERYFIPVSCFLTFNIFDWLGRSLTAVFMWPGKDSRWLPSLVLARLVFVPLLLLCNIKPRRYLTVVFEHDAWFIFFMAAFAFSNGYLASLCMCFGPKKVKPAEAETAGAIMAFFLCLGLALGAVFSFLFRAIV

On to `CCCCCCCc1ccc(O)cc1`, for which the call in assay [1] and in assay [2] was inactive. `CO/N=C(/C(=O)OC)c1ccccc1COc1ccccc1C`: the compound was called inactive in assay [1].

As to `O=P(Oc1ccccc1)(Oc1ccccc1)Oc1ccccc1`, the outcome in assay [3] was inactive.

(Values after PubChem BioAssay (EPA / NIEHS).)
